Assay results as given in PubChem BioAssay (NCATS).
Several values for one entry are separate records, joined by “and”; a condition that tells them apart may be missing. Equal entries are not always repeated. Records with an inconclusive call do not appear. Entries that show only a call come without a potency. Activity calls are given as the source filed them. Unless noted, the call rests on the fitted dose curve.

What was measured:
[1] = target: Peroxisome proliferator-activated receptor gamma (Homo sapiens) (UniProt P37231); experiment: qHTS assay for small molecule agonists of peroxisome proliferator-activated receptor gamma signaling (AID 588536; active means well fitted curve in the direction sought with a large enough effect in the signal ratio, with a control signal flat, not every such curve was filed as active; the % refers to the signal ratio)
Peroxisome proliferator-activated receptor gamma (Homo sapiens), sequence (P37231 whole entry, looked up): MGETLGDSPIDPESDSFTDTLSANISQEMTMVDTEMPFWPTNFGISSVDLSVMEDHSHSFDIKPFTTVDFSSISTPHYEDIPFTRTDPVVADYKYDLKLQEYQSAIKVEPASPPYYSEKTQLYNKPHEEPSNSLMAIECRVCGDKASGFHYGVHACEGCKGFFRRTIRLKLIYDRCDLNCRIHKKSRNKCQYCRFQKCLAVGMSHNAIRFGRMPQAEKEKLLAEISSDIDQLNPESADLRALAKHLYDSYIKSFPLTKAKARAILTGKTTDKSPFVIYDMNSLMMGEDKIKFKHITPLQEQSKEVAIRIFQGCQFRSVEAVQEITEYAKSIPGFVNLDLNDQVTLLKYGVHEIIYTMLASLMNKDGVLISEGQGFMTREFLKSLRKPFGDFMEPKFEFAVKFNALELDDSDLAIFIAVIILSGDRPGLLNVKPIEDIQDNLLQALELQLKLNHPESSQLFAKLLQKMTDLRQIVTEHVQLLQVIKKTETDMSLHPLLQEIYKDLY
How it was run: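 Beta-lactamase reporter read-out: CCF4 fluorescence (ex 405, em 460/530 nm) after 2 h at RT. HEK293 GeneBLAzer cells were treated for 16 h at 37 C. Hill fits gave EC50 and efficacy versus 2 uM rosiglitazone (100%) and DMSO (0%).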

[2] = target: Peroxisome proliferator-activated receptor gamma (Homo sapiens) (UniProt P37231); experiment: qHTS assay for small molecule antagonists of peroxisome proliferator-activated receptor gamma signaling (AID 588537; active means well fitted inhibition curve with a large enough effect in the signal ratio, with a control signal flat, not every such curve was filed as active; the % refers to the signal ratio; further: potency means the concentration at half of the fitted maximal effect)
How it was run: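 Read-out: CCF4 fluorescence (ex 405, em 460/530 nm) after 2 h at RT. Cells were HEK293 carrying a UAS-bla reporter and treated 16 h at 37 C with compound plus rosiglitazone (50 nM final). Normalized to rosiglitazone and DMSO.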

[3] = qHTS assay for small molecule agonists of the antioxidant response element (ARE) signaling pathway measured by Nrf2-dependant transcriptional activity (AID 720636; active means well fitted curve in the direction sought with a large enough effect in the repeat runs; an effect the other way counts as inactive or inconclusive;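 further: HepG2 cells with an ARE-driven luciferase reporter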)
How it was run: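 We exposed ARE-luc HepG2 cells, seeded in assay medium with 1% dialyzed FBS and allowed 6 hr to adhere, to test compounds overnight (16 hr, 37 C) before measuring luciferase with ONE-Glo.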

[4] = qHTS assay for small molecule activators of the nuclear factor-kappa B (NF-kB) signaling pathway (AID 651749; active means well fitted activation curve with a large enough effect in the signal ratio; the % refers to the signal ratio; further: series mostly up to about 77 µM); details: NF-kB-bla ME-180 cells, beta-lactamase FRET ratio, 16 h; activation: stronger effect = higher value
How it was run: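 NF-kB-bla ME-180 cells, 2,000/well; 23 nL compound or DMSO pinned; 16 hr, 37C/5% CO2; beta-lactamase FRET read-out.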

[5] = target: Nuclear receptor subfamily 1 group I member 2 (Rattus norvegicus) (UniProt Q9R1A7); experiment: qHTS assay for small molecule activators of the rat pregnane X receptor (rPXR) signaling pathway (AID 651751; call rule not given here); details: rPXR reporter cells, luciferase (One-Glo), 24 h
Nuclear receptor subfamily 1 group I member 2 (Rattus norvegicus), sequence (Q9R1A7 whole entry, looked up): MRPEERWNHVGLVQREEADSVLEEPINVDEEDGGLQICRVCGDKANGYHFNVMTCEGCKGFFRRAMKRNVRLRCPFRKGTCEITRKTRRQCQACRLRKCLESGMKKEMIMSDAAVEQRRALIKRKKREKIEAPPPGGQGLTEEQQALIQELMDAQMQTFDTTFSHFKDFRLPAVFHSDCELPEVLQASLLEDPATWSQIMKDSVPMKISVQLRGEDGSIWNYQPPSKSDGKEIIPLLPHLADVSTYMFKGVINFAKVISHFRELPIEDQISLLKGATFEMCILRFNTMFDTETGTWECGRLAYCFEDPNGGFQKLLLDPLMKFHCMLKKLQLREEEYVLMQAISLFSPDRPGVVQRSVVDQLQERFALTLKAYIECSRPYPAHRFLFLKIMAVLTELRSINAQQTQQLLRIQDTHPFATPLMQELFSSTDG

[6] = target: Bile acid receptor (Homo sapiens) (UniProt Q96RI1); experiment: qHTS assay for small molecule agonists of farnesoid X receptor signaling (AID 588527); details: HEK293T FXR-UAS-bla, beta-lactamase ratio, 16 h; activation: stronger effect = higher value; further: series mostly up to about 77 µM
Bile acid receptor (Homo sapiens), sequence (Q96RI1 whole entry, looked up): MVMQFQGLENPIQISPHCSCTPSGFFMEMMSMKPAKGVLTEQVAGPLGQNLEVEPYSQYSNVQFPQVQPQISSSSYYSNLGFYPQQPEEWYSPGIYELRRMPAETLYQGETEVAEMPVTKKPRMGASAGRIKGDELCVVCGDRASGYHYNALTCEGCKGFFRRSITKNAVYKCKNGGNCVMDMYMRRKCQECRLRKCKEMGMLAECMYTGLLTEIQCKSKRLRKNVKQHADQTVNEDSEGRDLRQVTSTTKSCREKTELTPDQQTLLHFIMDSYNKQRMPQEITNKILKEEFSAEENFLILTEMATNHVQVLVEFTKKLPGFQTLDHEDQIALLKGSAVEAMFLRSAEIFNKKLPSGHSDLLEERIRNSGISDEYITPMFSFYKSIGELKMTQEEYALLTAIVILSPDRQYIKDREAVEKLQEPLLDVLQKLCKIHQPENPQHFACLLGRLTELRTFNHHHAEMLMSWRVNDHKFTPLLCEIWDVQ
How it was run: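 Read-out: beta-lactamase reporter fluorescence with CCF4 substrate in GeneBLAzer FXR-UAS-bla HEK293T cells, after 16 h compound exposure at 37 C. Response scaled between DMSO basal (0%) and chenodeoxycholic acid at 100 uM (100%).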

[7] = target: Estrogen receptor (Homo sapiens) (UniProt P03372); experiment: qHTS assay for small molecule antagonists of estrogen receptor alpha signaling (AID 588513; active means well fitted curve in the direction sought with a large enough effect in the signal ratio, with a control signal flat, not every such curve was filed as active; the % refers to the signal ratio)
Estrogen receptor (Homo sapiens), sequence (P03372 whole entry, looked up): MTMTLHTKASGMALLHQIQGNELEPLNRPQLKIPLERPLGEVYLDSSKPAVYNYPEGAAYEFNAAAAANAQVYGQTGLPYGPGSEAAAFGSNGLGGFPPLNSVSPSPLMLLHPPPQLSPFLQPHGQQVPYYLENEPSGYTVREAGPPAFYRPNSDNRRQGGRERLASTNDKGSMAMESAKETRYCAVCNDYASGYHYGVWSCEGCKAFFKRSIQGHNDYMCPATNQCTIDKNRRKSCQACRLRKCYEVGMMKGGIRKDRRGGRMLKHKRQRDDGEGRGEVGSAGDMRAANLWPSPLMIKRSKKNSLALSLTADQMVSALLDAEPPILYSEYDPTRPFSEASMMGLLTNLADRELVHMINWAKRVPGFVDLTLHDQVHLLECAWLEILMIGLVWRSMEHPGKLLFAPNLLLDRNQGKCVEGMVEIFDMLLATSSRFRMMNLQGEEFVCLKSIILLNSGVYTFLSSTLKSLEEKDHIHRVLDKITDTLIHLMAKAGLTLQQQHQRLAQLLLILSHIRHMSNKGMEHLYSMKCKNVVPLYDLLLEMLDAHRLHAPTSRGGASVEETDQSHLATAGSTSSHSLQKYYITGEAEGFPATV
How it was run: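 ER-alpha-UAS-bla GripTite HEK 293 cells in medium with 2% charcoal/dextran-treated FBS were preincubated 4 h at 37 C, dosed with compound (1:2 titration), stimulated with 0.5nM 17-beta-estradiol for 18 h, then read by CCF4 beta-lactamase fluorescence.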

[8] = target: Androgen receptor (Homo sapiens) (UniProt P10275); experiment: qHTS assay for small molecule agonists of androgen receptor signaling (AID 588515; active means well fitted curve in the direction sought with a large enough effect in the signal ratio, with a control signal flat; the % refers to the signal ratio); details: AR-UAS-bla HEK293, beta-lactamase ratio, agonist 16 h; stronger effect = higher value
Androgen receptor (Homo sapiens), sequence (P10275 whole entry, looked up): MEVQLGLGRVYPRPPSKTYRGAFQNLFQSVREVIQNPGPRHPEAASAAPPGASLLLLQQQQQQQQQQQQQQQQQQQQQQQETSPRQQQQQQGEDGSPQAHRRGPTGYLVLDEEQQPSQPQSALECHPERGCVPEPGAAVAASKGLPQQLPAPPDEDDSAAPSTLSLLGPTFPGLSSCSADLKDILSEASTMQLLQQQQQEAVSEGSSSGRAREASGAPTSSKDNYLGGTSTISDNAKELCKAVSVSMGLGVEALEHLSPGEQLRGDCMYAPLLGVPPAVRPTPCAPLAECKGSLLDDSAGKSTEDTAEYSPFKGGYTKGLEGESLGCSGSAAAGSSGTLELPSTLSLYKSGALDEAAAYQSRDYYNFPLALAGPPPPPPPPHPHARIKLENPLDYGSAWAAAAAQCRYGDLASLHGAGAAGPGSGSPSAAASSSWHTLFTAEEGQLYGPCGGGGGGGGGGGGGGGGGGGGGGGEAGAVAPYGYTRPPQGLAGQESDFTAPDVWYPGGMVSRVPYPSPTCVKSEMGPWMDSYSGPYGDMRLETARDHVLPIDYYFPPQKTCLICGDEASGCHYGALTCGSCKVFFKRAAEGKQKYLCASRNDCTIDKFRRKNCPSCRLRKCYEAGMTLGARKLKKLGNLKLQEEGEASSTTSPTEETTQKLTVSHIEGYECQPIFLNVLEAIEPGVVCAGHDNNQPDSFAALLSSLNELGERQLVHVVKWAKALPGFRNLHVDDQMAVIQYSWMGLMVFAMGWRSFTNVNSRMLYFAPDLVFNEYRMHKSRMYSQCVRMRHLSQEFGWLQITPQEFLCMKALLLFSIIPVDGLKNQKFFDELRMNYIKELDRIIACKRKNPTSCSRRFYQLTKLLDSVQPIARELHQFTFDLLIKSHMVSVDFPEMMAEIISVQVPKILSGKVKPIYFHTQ
How it was run: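 Stimulation of an AR-responsive β-lactamase reporter in GripTite HEK293 cells was measured after 16 h compound exposure at 37 °C, via CCF4 fluorescence after 2 h RT. EC50 from Hill fits, normalized to R1881 at 30 nM.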

[9] = target: Bile acid receptor (Homo sapiens) (UniProt Q96RI1); experiment: qHTS assay for small molecule antagonists of farnesoid X receptor signaling (AID 588526)
How it was run: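 Antagonist mode: titrated compounds tested against chenodeoxycholic acid stimulation (normalized to 50 uM CDCA and DMSO) in GeneBLAzer HEK293T cells for 16 h. Beta-lactamase read by CCF4 fluorescence; IC50 from Hill fits.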

[10] = target: Glucocorticoid receptor (Homo sapiens) (UniProt P04150); experiment: qHTS assay for small molecule antagonists of glucocorticoid receptor signaling (AID 588533; active means well fitted inhibition curve with a large enough effect in the signal ratio, with a control signal flat, not every such curve was filed as active; the % refers to the signal ratio;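 further: cells stimulated with 2 nM dexamethasone as agonist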)
Glucocorticoid receptor (Homo sapiens), sequence (P04150 whole entry, looked up): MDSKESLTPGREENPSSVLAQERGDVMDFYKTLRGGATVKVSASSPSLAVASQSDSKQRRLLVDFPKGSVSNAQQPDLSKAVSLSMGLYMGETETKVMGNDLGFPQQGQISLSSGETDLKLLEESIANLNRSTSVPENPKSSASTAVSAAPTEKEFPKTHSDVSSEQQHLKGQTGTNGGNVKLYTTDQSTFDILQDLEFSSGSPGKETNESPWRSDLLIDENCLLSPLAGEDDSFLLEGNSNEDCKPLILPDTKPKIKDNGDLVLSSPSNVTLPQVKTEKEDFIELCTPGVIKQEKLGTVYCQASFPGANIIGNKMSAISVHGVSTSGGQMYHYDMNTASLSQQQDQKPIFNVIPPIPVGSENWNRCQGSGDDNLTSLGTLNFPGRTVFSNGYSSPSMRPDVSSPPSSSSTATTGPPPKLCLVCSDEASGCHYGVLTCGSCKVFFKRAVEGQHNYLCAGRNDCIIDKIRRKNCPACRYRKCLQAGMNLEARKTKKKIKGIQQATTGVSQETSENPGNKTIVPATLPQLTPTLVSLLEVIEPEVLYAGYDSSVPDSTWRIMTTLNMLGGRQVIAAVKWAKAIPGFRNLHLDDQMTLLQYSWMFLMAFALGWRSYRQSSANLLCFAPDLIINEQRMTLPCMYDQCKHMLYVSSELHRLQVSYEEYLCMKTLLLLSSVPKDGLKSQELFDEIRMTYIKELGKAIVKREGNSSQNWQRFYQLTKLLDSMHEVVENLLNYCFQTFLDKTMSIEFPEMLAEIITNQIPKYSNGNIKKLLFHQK
How it was run: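 Antagonist-mode qHTS: compound titrations added to GRE-bla HeLa cells, then dexamethasone 2 nM final; 18 h, 37 C. CCF4 FRET fluorescence normalized to dexamethasone and DMSO; IC50 from Hill fit.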

[11] = qHTS assay for small molecule antagonists of peroxisome proliferator-activated receptor delta signaling (AID 588535; active means well fitted inhibition curve with a large enough effect in the signal ratio, with a control signal flat, not every such curve was filed as active; the % refers to the signal ratio;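 on max response: cells co-treated with a PPAR-delta agonist as stimulator during compound exposure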); details: HEK293T PPARd-UAS-bla, beta-lactamase FRET ratio, 18 h; 460 nm channel
How it was run: (§1)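 Beta-lactamase reporter read-out (405 nm excitation, 460/530 nm emission) after CCF4 loading for 2 hrs at RT. HEK293T PPAR-delta-UAS-bla cells, 2% charcoal/dextran FBS, compounds for 18 hrs at 37 C. Hill fit gave IC50 and efficacy.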

[12] = target: Peroxisome proliferator-activated receptor delta (Homo sapiens) (UniProt Q03181); experiment: as above
Peroxisome proliferator-activated receptor delta (Homo sapiens), sequence (Q03181 whole entry, looked up): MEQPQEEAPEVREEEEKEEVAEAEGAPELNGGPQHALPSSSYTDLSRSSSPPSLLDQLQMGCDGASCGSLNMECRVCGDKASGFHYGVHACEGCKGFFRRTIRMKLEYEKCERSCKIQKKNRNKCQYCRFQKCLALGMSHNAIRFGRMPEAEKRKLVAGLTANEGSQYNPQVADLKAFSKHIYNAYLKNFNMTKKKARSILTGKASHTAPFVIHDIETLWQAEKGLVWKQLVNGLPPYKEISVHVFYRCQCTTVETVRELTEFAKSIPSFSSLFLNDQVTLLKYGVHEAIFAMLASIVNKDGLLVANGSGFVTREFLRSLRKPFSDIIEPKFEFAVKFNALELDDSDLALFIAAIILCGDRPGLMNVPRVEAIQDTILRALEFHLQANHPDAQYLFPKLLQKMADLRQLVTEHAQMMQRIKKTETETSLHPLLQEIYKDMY
How it was run: as §1

[13] = qHTS assay for small molecule activators of the p53 signaling pathway (AID 651743; active means well fitted activation curve with a large enough effect in the signal ratio, not every such curve was filed as active; the % refers to the signal ratio; further: series mostly up to about 92 µM); details: HCT-116 p53RE-bla, beta-lactamase FRET ratio, 16 h; activation: stronger effect = higher value
How it was run: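 Reporter: beta-lactamase driven by p53 response elements, stably integrated in HCT-116 cells. Cells seeded at 4,000/well, 5 h preincubation, compound (DMSO) 16 h at 37 C; B/G FRET substrate 2 h RT; fluorescence intensity read.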

[14] = target: Androgen receptor (Homo sapiens) (UniProt P10275); experiment: qHTS assay for small molecule antagonists of androgen receptor signaling (AID 588516; active means well fitted curve in the direction sought with a large enough effect in the signal ratio, with a control signal flat, not every such curve was filed as active; the % refers to the signal ratio)
How it was run: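 AR-UAS-bla-GripTite HEK 293 cells (2000/well, 5 h at 37 C) received compound titrations, then R1881 at 10 nM final; after 16 h at 37 C, CCF4 dye 2 h RT, beta-lactamase fluorescence read; IC50 from Hill fits.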

[15] = target: Retinoic acid receptor RXR-alpha (Homo sapiens) (UniProt P19793); experiment: qHTS assay for small molecule agonists of retinoid X receptor alpha signaling (AID 588544)
Retinoic acid receptor RXR-alpha (Homo sapiens), sequence (P19793 whole entry, looked up): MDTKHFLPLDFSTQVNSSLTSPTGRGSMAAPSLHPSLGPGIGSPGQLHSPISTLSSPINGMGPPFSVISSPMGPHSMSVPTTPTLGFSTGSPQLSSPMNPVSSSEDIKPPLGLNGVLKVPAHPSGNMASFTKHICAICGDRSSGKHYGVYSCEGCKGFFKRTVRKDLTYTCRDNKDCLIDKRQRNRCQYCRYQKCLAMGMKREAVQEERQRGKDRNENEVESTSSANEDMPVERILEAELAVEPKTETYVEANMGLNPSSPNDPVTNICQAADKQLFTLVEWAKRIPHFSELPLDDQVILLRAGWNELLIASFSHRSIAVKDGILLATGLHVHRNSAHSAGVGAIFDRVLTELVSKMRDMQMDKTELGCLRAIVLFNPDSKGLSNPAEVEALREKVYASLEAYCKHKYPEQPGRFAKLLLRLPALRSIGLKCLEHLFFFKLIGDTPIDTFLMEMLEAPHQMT

[16] = qHTS assay for small molecule agonists of the antioxidant response element (ARE) signaling pathway (AID 651741; active means well fitted activation curve with a large enough effect in the signal ratio; the % refers to the signal ratio; further: potency means the concentration at half of the fitted maximal effect)
How it was run: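 HepG2 ARE-bla reporter cells, 2,000/well; 5 h settle at 37 C/5% CO2; compound pin transfer (23 nL, DMSO); 16 h at 37 C; LiveBLAzer B/G FRET substrate, 2 h RT; fluorescence intensity read.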

[17] = qHTS assay for cell viability of the p53RE-bla HCT-116 cell line (AID 743292; active means well fitted curve in the direction sought with a large enough effect; an effect the other way counts as inactive or inconclusive; further: nearly all actives have a fitted effect of over 55% in size)
How it was run: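 In this qHTS counter-screen, metabolically competent p53RE-bla HCT-116 cells were counted via their ATP content. Compounds were applied for 16 h at 37 C and luciferase-coupled luminescence was measured.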

[18] = target: Cytochrome P450 3A4 (Homo sapiens) (UniProt P08684); experiment: qHTS Assay for Activators of Cytochrome P450 3A4 (AID 885; active means well fitted curve in the direction sought with a large enough effect; an effect the other way counts as inactive or inconclusive; further: nearly all actives have a fitted effect of over 65% in size)
How it was run: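 Activators are scored by enhanced luminescence from CYP3A4 conversion of luciferin-PPXE (25uM, equal to KM) to luciferin, after 60 min at RT with an NADPH-regenerating system.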

SMILES: CSc1nc(NC(C)C)nc(NC(C)C)n1
- Potency [1]: inactive
- Potency [2]: inactive
- Potency [3]: inactive

SMILES: O=C1C=C2C(=CCOC2O)O1 (stereo not drawn)
- Potency [2]: 20 µM (active)
- activation [4]: 2.18% (inactive)
- max response [5]: -14.8% (inactive)

SMILES: C=C(C)c1ccccc1
- activation [6]: -3.16% (inactive)

SMILES: CCOc1nc(NC)nc(NC(=O)NS(=O)(=O)c2ccccc2C(=O)OC)n1
- Potency [7]: inactive
- activation [8]: -6.67% (inactive)
- Potency [9]: inactive
- activation [6]: -2.84% (inactive)
- Potency [10]: inactive
- max response [11]: 16.6%
- Potency [12]: inactive
- Potency [1]: inactive
- Potency [2]: inactive
- activation [13]: -5.96% (inactive)
- activation [4]: 1.48% (inactive)
- Potency [3]: inactive
- max response [5]: 1.05% (inactive)

SMILES: CCOP(=O)(SC(C)CC)SC(C)CC (stereo not drawn)
- Potency [7]: inactive
- activation [8]: 7.1% (inactive)
- Potency [14]: inactive
- Potency [9]: inactive
- activation [6]: -3.29% (inactive)
- Potency [10]: inactive
- max response [11]: -10.9%
- Potency [12]: inactive
- Potency [1]: inactive
- Potency [2]: inactive
- Potency [15]: inactive
- Potency [16]: inactive
- activation [13]: -0.0138% (inactive)
- activation [4]: -1.37% (inactive)
- Potency [3]: inactive
- Potency [17]: inactive
- max response [5]: 4.1% (inactive)

SMILES: C/C(=N\C(N)=O)N(C)Cc1ccc(Cl)nc1
- Potency [7]: inactive
- activation [8]: -2.44% (inactive)
- Potency [14]: inactive
- Potency [9]: inactive
- activation [6]: 2.77% (inactive)
- Potency [10]: inactive
- max response [11]: 39.3%
- Potency [12]: inactive
- Potency [1]: inactive
- Potency [2]: inactive
- Potency [15]: inactive
- activation [13]: -4.92% (inactive)
- Potency [3]: inactive
- max response [5]: 2.68% (inactive)

SMILES: COc1cc2c(cc1OC)-c1c(OC)c(OC)c(CO)c3c1C(C2)N(C)CC3 (stereo not drawn)
- Potency [18]: inactive

SMILES: O=S1OC[C@@H]2[C@H](CO1)[C@@]1(Cl)C(Cl)=C(Cl)[C@]2(Cl)C1(Cl)Cl (stereo partly drawn)
- Potency [7]: inactive
- activation [8]: -8.15% (inactive) and -7.22% (inactive)
- Potency [14]: inactive
- activation [6]: 1.84% (inactive) and 4.33% (inactive)
- Potency [1]: inactive
- Potency [2]: inactive
- Potency [15]: inactive
- Potency [16]: 24.3 µM (active)
- activation [13]: -3.81% (inactive) and -3.84% (inactive)
- activation [4]: 0.712% (inactive) and 0.812% (inactive)
- Potency [3]: inactive
- Potency [17]: inactive

SMILES: FC(F)(F)c1ccc(OCCCOc2c(Cl)cc(OCC=C(Cl)Cl)cc2Cl)nc1
- Potency [7]: inactive
- activation [8]: -16.8% (inactive)
- Potency [14]: inactive
- Potency [9]: inactive
- activation [6]: -2.38% (inactive)
- max response [11]: -4.25%
- Potency [12]: inactive
- Potency [1]: inactive
- Potency [15]: inactive
- Potency [16]: 54.5 µM (active)
- activation [13]: 2.67% (inactive)
- activation [4]: 0.158% (inactive)
- Potency [17]: inactive
- max response [5]: 1.93% (inactive)
